Screens: PubChem BioAssay, The Scripps Research Institute Molecular Screening Center
FBW7 act: human FBW7 E3 ligase activation, primary screen; Q969H0; AlphaScreen FBW7–phospho-cyclin E peptide binding, activator screen; normalized activity (activation), % at 26.1 µM; 650,000 tested, 0.13% active; AID 1259310; in the data active = normalized activity above about 1.9%;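 also: purified mutant Fbw7 with reduced substrate affinity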
TEAD-YAP inh: TEAD-YAP interaction inhibition; inhibition, % at 9.12 µM; HEK-TIYL cells, TEAD-Gal4/YAP UAS-luciferase luminescence; 640,000 tested, 1.4% active; in the data active = inhibition above about 32%;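 also: 0% = median of test compound wells and 100% = reference inhibitor wells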
GPR151 ag: activates the human receptor GPR151; 650,000 tested, 1% active; activation, % at 11.2 µM; PathHunter beta-arrestin GPR151 cells, luminescence; Q8TDV0; in the data active = activation above about 4.9%;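 also: 0% = median of compound wells and 100% = cells with positive control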
MITF inh: blocks human microphthalmia-associated transcription factor; O75030; 650,000 tested, 0.91% active; inhibition, % at 2.6 µM; AlphaScreen MITF homodimerization, bead proximity signal; AID 1259374; in the data active = inhibition above about 50%;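 also: 0% = vehicle wells with protein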
Target sequence (O75030 whole entry, looked up): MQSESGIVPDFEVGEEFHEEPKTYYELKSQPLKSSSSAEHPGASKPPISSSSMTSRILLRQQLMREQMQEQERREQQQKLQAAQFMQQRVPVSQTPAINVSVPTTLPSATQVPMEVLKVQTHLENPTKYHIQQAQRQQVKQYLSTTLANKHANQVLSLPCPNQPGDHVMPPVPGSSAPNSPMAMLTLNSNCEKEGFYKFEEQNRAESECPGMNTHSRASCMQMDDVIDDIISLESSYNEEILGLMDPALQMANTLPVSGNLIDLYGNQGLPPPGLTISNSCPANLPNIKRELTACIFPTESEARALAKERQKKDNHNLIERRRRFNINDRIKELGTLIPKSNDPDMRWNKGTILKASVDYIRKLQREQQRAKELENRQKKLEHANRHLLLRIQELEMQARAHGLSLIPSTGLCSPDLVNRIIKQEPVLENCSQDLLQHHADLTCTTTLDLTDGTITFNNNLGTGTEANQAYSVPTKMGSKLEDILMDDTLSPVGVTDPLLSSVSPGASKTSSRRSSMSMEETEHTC
MITF inh conf: confirmation of human MITF inhibitors. shares compounds with MITF inh. inhibition, % at 2.6 µM. AlphaScreen MITF homodimerization, biotin/His-MITF beads. 4,700 tested, 16% active;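 active = inhibition above a cutoff derived from the DMSO control wells, cut at about 28% in these data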;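 also: 0% = MITF dimer wells with DMSO only; inhibitors lower the bead chemiluminescence by keeping MITF from dimerizing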
AlphaScreen DR: counter-screen: compounds optically interfering with AlphaScreen; shares compounds with MITF inh; AlphaScreen optical interference counterscreen, cell-free; IC50, µM; 480 tested, 6% active; call rule not given here
AS interf ctr: counter-screen: compounds optically interfering with AlphaScreen; shares compounds with MITF inh; LysRS AlphaScreen counterscreen, signal interference, triplicate; inhibition, % at 2.6 µM; 4,700 tested, 7.6% active;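 active = inhibition above a cutoff derived from the DMSO control wells, cut at about 30% in these data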
* = called active by the depositor; nt = no result given. This is a sample that favours compounds with a hit; in the whole collection about 3.5% have one here.

SMILES | FBW7 act | TEAD-YAP inh | GPR151 ag | MITF inh | MITF inh conf | AS interf ctr | others
CN1CCN(CC(=O)Nc2c3c(nc4c2CCC4)CCCC3)CC1 | -0.1 | 2.9 | -0.5 | 74.3* | 3.6 | 4.0
COc1cc(OC)cc([C@@H]2C[C@H]3CN(Cc4cccc(Cl)c4)C(=O)[C@]34CCCN24)c1 | 0.1 | 14.9 | -0.4 | 8.9 | nt | nt
CN1CCN(CCOCCOc2ccccc2[N+](=O)[O-])CC1 | -0.1 | 3.2 | -0.2 | 78.2* | 7.3 | 21.7
CCN1CCN(CCCOc2cccc(C)c2C)CC1 | 0.0 | 1.9 | 0.0 | 67.4* | 9.1 | 8.2
CCCOC(=O)c1ccc(NC(=O)C2CC2)cc1 | 0.1 | -42.3 | 0.7 | -10.4 | nt | nt
O=C(O)c1cccc(N/N=C/c2cccc3ccccc23)c1 | -0.1 | 10.9 | 0.9 | 7.2 | nt | nt
CCN(CC)C(=O)c1sc(NC(=S)NC(C)C2CCCO2)c(C(=O)OC)c1C (stereo unspecified) | 0.1 | -7.5 | 1.5 | 1.2 | nt | nt
CC1=C(C(=O)OC2CCC(C)CC2)C(c2ccccc2Cl)NC(=O)N1 (stereo unspecified) | 0.3 | -6.5 | -1.2 | 80.7* | 10.8 | 19.7
CC1CCc2sc(NC(=O)c3cccs3)c(C(N)=O)c2C1 (stereo unspecified) | 0.1 | -70.1 | -1.0 | -4.2 | nt | nt
Cc1noc(/C=C/N(C)C)c1S(=O)(=O)Nc1c(C)n(C)n(-c2ccccc2)c1=O | 0.2 | 2.4 | 0.9 | 9.6 | nt | nt
O=C(NCCSc1ccccc1)c1cccnc1 | 0.2 | -37.8 | -0.4 | 77.2* | -0.6 | -2.8
CN(Cc1cc(Cl)c(O)c2ncccc12)C1CCCCC1 | -0.9 | 70.2* | 1.9 | 105.6* | 103.6* | 100.6*
O=C(Nc1ccc(Br)cc1)c1cccc(Oc2ccccc2)c1 | -0.1 | -48.1 | 0.2 | -6.2 | nt | nt
O=c1[nH]cc(S(=O)(=O)O)c2ccccc12 | 0.8 | 1.1 | 0.7 | 65.0* | -4.2 | 0.5
COCCn1c(=NC(=O)CN2C(=O)CCC2=O)sc2cc(Br)ccc21 | 0.1 | 1.2 | -0.3 | 0.5 | nt | nt
CCCC(=O)Nc1nc2ccccc2s1 | 0.1 | -39.0 | -1.9 | 13.2 | nt | nt
COc1ccc(C(OCC(O)CNCCN(C)C)c2ccc(OC)cc2)cc1 (stereo unspecified) | 0.7 | -2.2 | -1.1 | 66.7* | 10.9 | 10.4
CCC(C)c1ccccc1OCCCNCCO (stereo unspecified) | 0.4 | 13.0 | -2.5 | 59.4* | -6.1 | -6.4
COC(=O)C(C)CN1CCN(C)CC1 (stereo unspecified) | -0.2 | -3.2 | 0.1 | 59.7* | -22.9 | -6.4
O=C(NCCOc1ccccc1)c1cccc(-c2ccccc2)n1 | 0.5 | -0.9 | -1.2 | 14.6 | nt | nt
COc1ccc(Cl)cc1NS(=O)(=O)c1ccc(OC)c(OC)c1 | 0.0 | -2.9 | 0.6 | 13.5 | nt | nt
COc1ccc(CN2CCN(C(=O)CC(C)C)CC2)cc1Br | 0.3 | -3.6 | -2.3 | 54.3* | 4.1 | 15.0
CC(=O)c1cc(C(=O)NC(C)c2cnn(-c3ccccn3)c2C)cs1 (stereo unspecified) | -0.1 | -8.0 | 0.3 | -6.7 | nt | nt
CC(C)[C@H]1NC(=O)[C@H]2CN(C(=O)NC3CCCCC3)CCN2C1=O | -0.2 | 5.0 | 0.7 | 75.9* | 71.7* | -11.6 | AlphaScreen DR=>6.48
CCc1ccc(CN2CCN(C(=O)CC(C)C)CC2)cc1 | 0.3 | 4.6 | 0.5 | 58.4* | 0.8 | 9.4
SMILES | FBW7 act | TEAD-YAP inh | GPR151 ag | MITF inh | MITF inh conf | AS interf ctr | others
COc1ccc(CN2CCN(S(=O)(=O)c3ccc([N+](=O)[O-])cc3)CC2)cc1 | -0.1 | -2.4 | -0.1 | 52.6* | 15.5 | 14.5
CC(=O)c1cccc(-c2cncc(C(=O)Nc3ccccc3)c2)c1 | 0.0 | 1.3 | -0.1 | 2.6 | nt | nt
Cc1sc2ncn(CC(=O)NCC(=O)N3CCN(c4ccc(F)cc4)CC3)c(=O)c2c1C | 0.5 | 2.2 | 2.6 | 68.2* | 2.1 | 3.9
COc1ccc(CN2CCN(C3CCC(C)CC3)CC2)c(OC)c1 (stereo unspecified) | -0.3 | 7.3 | 0.4 | 69.0* | 4.3 | 15.5
COc1ccccc1N1CCN(C(=O)CSc2nc3ccccc3c(=O)n2NC(=O)c2ccccc2)CC1 | 0.1 | -5.7 | 0.5 | 75.2* | 6.7 | 13.2
COCc1ccc(-c2ccc(OC3CCN(c4nccc(OC)n4)CC3)cc2)cc1 | 0.0 | -5.6 | 2.2 | 3.2 | nt | nt
Oc1c(Cl)cc(CN2CCCCC2)c2cccnc12 | -1.0 | 83.2* | 1.2 | 109.7* | 109.7* | 100.6*
COc1cccc(CN2CCN(Cc3ccc(OC)c(Br)c3)CC2)c1 | -0.1 | 1.9 | 0.0 | 65.6* | 13.5 | 9.2
O=C(CSc1nc2c(c(=O)n1CCc1ccccc1)SCC2)c1ccccc1 | 0.1 | 3.7 | 1.5 | -7.2 | nt | nt
N#C/C(=C\Nc1cccc([N+](=O)[O-])c1)c1nc(-c2ccc3c(c2)OCO3)cs1 | -0.1 | 4.5 | -0.3 | 5.8 | nt | nt
COCc1cc(=O)[nH]c(Nc2nc3ccccc3o2)n1 | -1.2 | -0.3 | -0.7 | 64.6* | 75.0* | 100.6*
CCOC(=O)N/N=C/c1c2ccccc2cc2ccccc12 | -0.1 | 3.6 | 2.3 | -10.1 | nt | nt
COCCNc1ccc2ncc(-c3cccc(C(F)(F)F)c3)n2n1 | 0.1 | 5.0 | 0.3 | 64.7* | 6.4 | 15.3
Cc1cc(C)cc(NC(=O)c2cnn3ccccc23)c1 | 0.1 | -42.5 | -0.4 | 14.4 | nt | nt
CN1C(=O)C(=Cc2ccccc2OCC(=O)O)C(=O)N(C)C1=O | -0.9 | 4.8 | 2.1 | 11.6 | nt | nt
O=C(CSc1nc(=O)n(CCO)c2c1CCCC2)N1CCCCC1 | 0.0 | -5.3 | 2.4 | 8.3 | nt | nt
COc1ccc(CC(=O)Nc2ccccc2C(F)(F)F)cc1 | 0.2 | -1.0 | -0.5 | 15.5 | nt | nt
O=[N+]([O-])c1ccc(N2CCc3ccccc3C2)c([N+](=O)[O-])c1 | 0.2 | 3.7 | -0.8 | -5.6 | nt | nt
Cc1cccc(OCC(=O)Nc2cc(C)c(C)cc2O)c1 | -0.1 | -2.5 | -0.5 | 98.0* | -12.4 | 3.2
COC(=O)C1=C(C)OC(N)=C(C#N)C1c1ccccc1C(F)(F)F (stereo unspecified) | 0.0 | 2.0 | -1.2 | -8.1 | nt | nt
NCCSC1CC(=O)N(Cc2cccs2)C1=O (stereo unspecified) | 0.0 | -3.9 | -0.2 | 3.8 | nt | nt
CCOC(=O)c1sc(NC(=O)c2ccc([N+](=O)[O-])c(C)c2)c(C(=O)OCC)c1C | 0.1 | 1.4 | -0.1 | -0.5 | nt | nt
CCCC(=O)NC(c1ccc2c(c1)OCO2)c1cc([N+](=O)[O-])c2cccnc2c1O (stereo unspecified) | -0.3 | 17.8 | 0.0 | 44.1 | nt | nt
Fc1ccc(CN(C(=S)Nc2cccc(C(F)(F)F)c2)C2CCCCC2)cc1 | 0.0 | 2.0 | -0.8 | 3.4 | nt | nt
CC(C)=C1C2CCC1C1C(=O)N(c3cccc([N+](=O)[O-])c3)C(=O)C21 (stereo unspecified) | 0.1 | 0.7 | 1.1 | 6.9 | nt | nt
OCCNCCCCOc1cccc(Cl)c1Cl | 0.8 | 12.5 | -3.8 | 35.1 | nt | nt
C[C@@H](O)[C@@H]1NC(=O)[C@H]2CN(C(=O)NC3CCCCC3)CCN2C1=O | -0.1 | 1.1 | -1.1 | 80.3* | 73.0* | -5.4 | AlphaScreen DR=>6.48
COc1cccc(C(=O)N[C@H]2C[C@H]3C(=O)N[C@H](C)C(=O)N3C2)c1 | -0.2 | -5.1 | -0.8 | 65.9* | -1.7 | -7.4
CCN(CC(=O)Nc1cccc(OC)c1)Cc1cc(=O)oc2cc(NC(C)=O)ccc12 | -0.1 | 8.2 | -0.6 | 53.8* | 24.1 | -6.3
